The list is not random: actives were taken first. Their share in the collection is about 6.8%.
Autofluor 339 = intrinsic fluorescence of library compounds, ex339/em460 – biochemical, MLSMR library, data from DPM-DC assay, artefact control, profiling panel; fluorescence fold increase at 10 µM; compound autofluorescence, ex339/em460 nm, NADH buffer; active compounds read high; 1 = no-compound wells, NADH background; 65,000 tested, 5.5% active; AID 709;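 active = at 10 µM, mean starting fluorescence two-fold or more over control wells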;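 also: signal is the first read of a kinetic run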
MK inhibit = inhibitors of Streptococcus pneumoniae mevalonate kinase; AID 555; 65,000 tested, 0.48% active; purified MK, PK/LDH-coupled NADH absorbance 340 nm; inhibition, % at 10 µM;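 active = ranked among the strongest by inhibition in the single 10 µM screen, a fixed top-ranked set picked for dose follow-up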
PMK inhibit = S. pneumoniae PMK inhibition; inhibition, % at 10 µM; 65,000 tested, 0.49% active; purified PMK, PK/LDH-coupled NADH absorbance 340 nm;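 active = top-ranked compounds by inhibition in the single 10 µM screen, taking a fixed number of the strongest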;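 also: 0% = full reaction with DMSO carrier and 100% = background rate without enzyme reaction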
A340 absorber = compounds absorbing at 340 nm | compound absorbance at 340 nm, fold over control | fold change at 10 µM | 65,000 tested, under 10 active;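 active = at 10 µM dose, initial 340 nm absorbance at least 2 fold that of control wells; inactive = change under 2 fold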;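 also: initial absorbance extrapolated from kinetic A340 decline of NADH oxidation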
Spn DPM-DC inh = blocks S. pneumoniae diphosphomevalonate decarboxylase; purified DPM-DC, PK/LDH coupled NADH fluorescence; calls only at 10 µM; 65,000 tested, 0.49% active; AID 556;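 active = the 320 compounds with the highest percent inhibition in the single-dose primary screen, excluding strongly autofluorescent ones, cut at about 32% in these data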;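 also: kinetic rate of NADH fluorescence loss reporting ADP formed by the decarboxylase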
NADH enzymes = blocks coupling enzymes of NAD/NADH assays. coupled PK/LDH NADH assays, four targets. IC50, µM (series often up to 10 µM), for inactives: top-dose inhibition. 65,000 tested, 0.02% active. AID 774;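 active = single-dose screening hits from any of four coupled enzyme assays that gave an IC50 when retested across doses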;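 also: the DPM-DC format reads NADH fluorescence rather than 340 nm absorbance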
* hit, by the source's call; i = inactive; nt = no result given; + = active, no number; [ ] = another dose, or the depositor's remark.

SMILES	Autofluor 339	MK inhibit	PMK inhibit	A340 absorber	Spn DPM-DC inh	NADH enzymes
O=C(Nc1nnc(-c2ccncc2)s1)C1CCCO1 (configuration not stated)	3.7*	6	0	1.1	nt	3%
COc1ccc(-c2nn(C)c3sc(C(=O)NCc4ccco4)cc23)cc1OC	3.1*	6	12	1	i	8%
CCn1cc(C(=O)OCC(=O)NCc2ccc3c(c2)OCO3)c(=O)c2ccc(C)nc21	1	2	1	1	i	1%
COc1ccc(-c2nc(C#N)c(N3CCOCC3)o2)cc1OC	3.1*	11*	9	1	nt	8%
Cc1c(NC(=O)C2CCN(S(=O)(=O)c3ccccc3)CC2)c(=O)n(-c2ccccc2)n1C	1.1	14	14	1	+	21%
Nc1c(C(=O)NCCN2CCOCC2)c2nc3ccccc3nc2n1CCc1ccccc1	3.9*	13	6	1	nt	10%
Cc1cccc(NC(=O)c2cnc3sccn3c2=O)c1	1	6	1	1.2	i	5%
COc1ccc(NC(=O)Cn2nnc(-c3ccccc3NC(=O)c3ccco3)n2)cc1	2.1*	0	9	1	i	7%
O=C(Nc1cc(Cl)ccc1O)c1cc2n(n1)C(C(F)(F)F)CC(c1ccc3c(c1)OCO3)N2 (configuration not stated)	1.2	7	9	1.1	i	5%
O=c1[nH]cnc2c1oc1ccccc12	1.1	5	15	1	i	7%
O=C(Nc1ccon1)c1cc(-c2ccccc2)nc2ccccc12	1.2	10	10	1	i	3%
COc1cc(-c2nnc(-c3ccc(S(=O)(=O)c4ccccc4)cc3)o2)cc(OC)c1OC	3.7*	8	13	1	nt	11%
CC1CCN(C(c2cc3cc4c(cc3[nH]c2=O)OCO4)c2nnnn2CC2CCCO2)CC1 (configuration not stated)	3.8*	11	12	1.1	nt	12%
COCCCn1c(CCC(=O)O)ccc1-c1cccs1	4*	12	5	1.1	nt	9%
COc1cc(C)c(C(C)C)cc1S(=O)(=O)NCCCn1ccnc1	1.1	0	12	1	i	6%
C=CCOc1c(Br)cc(CNn2nnnc2N)cc1OC	1.1	4	5	1	i	3%
CCCNC(=O)c1c(N)n(-c2cccc(OC)c2)c2nc3ccccc3nc12	3.8*	12	7	1	nt	10%
Cc1cccn2c(=O)c3cc(C(=O)NCc4ccco4)c(=N)n(CCOCCO)c3nc12	5*	0	17	1	nt	9%
Cc1ccc2[nH]c3c(NCc4ccco4)ncnc3c2c1	3.8*	4	1	1.1	nt	3%
Cc1ccccc1N1C(=O)N(c2cccc(C(F)(F)F)c2)C2CS(=O)(=O)CC21 (configuration not stated)	1.1	7	5	0.98	i	4%
NC(=O)C1(N2CCCCC2)CCN(C(=O)c2cccn3c(=O)c4cc(Cl)ccc4nc23)CC1	4.9*	0	14	1.1	nt	7%
CCn1c2ccccc2c2cc(C3C(C#N)=C(N)OC4=C3C(=O)CC(C)(C)C4)ccc21 (configuration not stated)	1.1	9	2	0.97	i	4%
CCc1cc2c(=O)c(-c3nc4ccccc4n3C)c(COCC(=O)O)oc2cc1O	1.5	3	1	1.1	i	3%
COC(=O)c1ccc(C(=O)OC)c(NC(=O)c2ocnc2C)c1	1.6	8	13	1	i	11%
COc1cccc(/C=N\n2c(C)nnc2C)c1OC	1.1	5	0	1	+	16%
SMILES	Autofluor 339	MK inhibit	PMK inhibit	A340 absorber	Spn DPM-DC inh	NADH enzymes
Cc1cc(NC(=O)CSc2ccc3nnc(-c4ccc(F)cc4)n3n2)no1	2	0	13	1	i	7%
CC(OC(=O)c1ccncc1)C(=O)Nc1cccc(Cl)c1 (configuration not stated)	1.1	0	3	1	i	1%
O=P(O)(CN1CCCCC1)C1CCCCC1O (configuration not stated)	0.65	2	3	1	i	10%
CCn1cc(C(=O)OCC(=O)Nc2ccc(S(=O)(=O)N3CCCC3)cc2)c(=O)c2ccc(C)nc21	1	5	21	1	i	9%
O=C(CCn1nnc2ccccc21)Nc1nnc(-c2ccccc2F)s1	1.1	9	4	1	i	4%
Cc1nc(-c2cnn(-c3ccccc3)c2)c2cc(C)oc2n1	2.7*	0	4	1	+[fluoresces]	2%
COc1ccc2c3c(cccc13)NN=C2C	1.1	2	5	1.1	i	2%
O=C(COc1ccc(-n2cnnn2)cc1)NC(=O)NCc1ccccc1	1	0	18	1	i	6%
Cc1ccc2oc(-c3ccc(NC(=O)c4cccnc4)cc3)nc2c1	2.1*	8	2	1.1	i	3%
CCOC(=O)c1cc2c(=O)n3ccccc3nc2n(Cc2ccccc2)c1=N	2.5*	3	20	0.98	nt	4%
C=CCn1c(=N)c(C(=O)NCCCOC)cc2c(=O)n3cccc(C)c3nc21	2.3*	0	0	1.1	nt	0%
Cc1cc2nc(-c3ccc(NC(=O)C(C)C)cc3)oc2cc1C	2.2*	0	0	1.1	nt	0%
CCc1cc(=O)oc2c(CN3CCN(C)CC3)c(O)c(Cl)cc12	2.5*	0	3	1	nt	1%
CC(CCc1ccccc1)NC(=O)C1CCN(S(=O)(=O)N2CCCCC2)CC1 (configuration not stated)	1.1	0	10	1	i	3%
c1ccc2c(c1)nc(Nc1ccc3c(c1)OCO3)c1nnnn12	1.2	0	8	1	i	3%
CCOC(=O)C1CCN(C(=O)Nc2ccc3oc(C)nc3c2)CC1	1.1	10	7	1	i	6%
COC(=O)c1c(C(=O)OC)c2cc(C)ccn2c1Cl	3.4*	11	8	1.1	nt	10%
Cc1cc(Oc2ccccc2)nc2ccc(O)cc12	2.1*	8	4	1.1	nt	6%
COc1cccc(CN2CCN(C(=O)CC(C)C)CC2)c1	1	61*	7	1.1	i	7%
O=C(O)CCS(=O)(=O)Cc1ccccc1F	1.1	1	27*	1	i	9%
OCCCc1nc2n(n1)C(c1ccccc1)C=C(c1ccc(F)cc1)N2 (configuration not stated)	2*	1	7	1.1	i	7%
Cc1ccc(NC(=O)c2cc(-c3cccc(O)c3)on2)cc1C	1.1	7	23	1	i	10%
O=C(CSc1ccc2nnc(-c3ccncc3)n2n1)N1CCc2ccccc21	1.1	6	0	1	i	2%
COc1cc2cc(CN(C(=O)NC3CCCCC3)C3CCCC3)c(=O)[nH]c2cc1OC	3.9*	9	12	1.1	nt	11%
